# Experimental data reported in PubChem BioAssay (NCATS).
# Biological target: Phenylethanolamine N-methyltransferase (Homo sapiens) (UniProt P11086)
# Assay: Confirmatory Screen for Target Class Profiling of Small Molecule Inhibitors of Methyltransferases (AID 1745852)
# Details: MTase-Glo luminescence, SAH detection, recombinant enzyme; measured here: PNMT max response; stronger effect = lower value
# Phenylethanolamine N-methyltransferase (Homo sapiens), sequence (P11086 whole entry, looked up): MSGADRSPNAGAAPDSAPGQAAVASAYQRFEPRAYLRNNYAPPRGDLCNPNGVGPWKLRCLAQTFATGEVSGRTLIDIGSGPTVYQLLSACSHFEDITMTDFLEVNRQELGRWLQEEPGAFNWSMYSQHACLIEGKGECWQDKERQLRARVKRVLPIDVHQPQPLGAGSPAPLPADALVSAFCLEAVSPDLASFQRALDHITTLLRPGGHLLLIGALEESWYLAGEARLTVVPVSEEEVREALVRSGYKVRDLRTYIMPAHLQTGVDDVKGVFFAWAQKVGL
row,Compound,activity
1,CC(C)c1nc(-c2ccc(NC(=O)Nc3cccc(C(F)(F)F)c3)c3ccccc23)c2c(N)nccn12,-6.27%
2,Cc1ccc([N+](=O)[O-])cc1S(=O)(=O)N(C)/N=C/c1cnc2ccc(Br)cn12,-16.6%
3,C=C1C(=O)OC2/C=C(\CO)CC/C=C(\C=O)CC(OC(=O)CC(C)C)C12 (configuration not stated),-2.45%
4,CC(C)c1cccc2c(-c3ccccc3)cc(-c3ccc(-c4ccc(C(=O)O)cc4)[nH]3)nc12,-5.01%
5,COc1cc2c(cc1O)CC[C@H]1[C@@H]2CC[C@]2(C)[C@H](O)CC[C@@H]12,-7.82%
6,CN(C)c1nc(NC2CCC(NC(=O)c3ccc(F)c(F)c3)CC2)nc2ccccc12 (configuration not stated),-21.7%
7,NC[C@@](O)(c1ccc(Cl)cc1)c1ccc(-c2cn[nH]c2)cc1,-0.0519%
8,CC1=CC(=O)CC(C)(C)C1CCC(C)O[C@@H]1O[C@H](CO[C@@H]2OC[C@@H](O)[C@H](O)[C@H]2O)[C@@H](O)[C@H](O)[C@H]1O (some centres not stated),0.0687%
9,COc1cc(NC(=O)Nc2cccc(CNC(=O)O[C@H]3CCOC3)c2)ccc1-c1cnco1,-5.11%
10,NC(=O)c1cnc(NCCc2ccc(O)c(Cl)c2)nc1NCc1ccccc1,-25.9%
11,N#Cc1cnc2cnc(NCc3cccnc3)cc2c1Nc1ccc(F)c(Cl)c1,-6.2%
12,CCS(=O)(=O)N1CCN(c2ccc(Nc3ncc(C(N)=O)c(NC4CC4)n3)cc2)CC1,-8.46%
13,COc1cc(C(=O)OC[C@H]2O[C@@H](Oc3ccccc3/C=C/C(=O)O)[C@H](O)[C@@H](O)[C@@H]2O)cc(OC)c1OC,-3.5%
14,CCc1c(-c2ccccc2)c(-c2ccccc2)nn1-c1ccccc1-c1cccc(OCC(=O)O)c1,-7.07%
15,O=C(O)c1ccc(CN2CCC(CN[C@@H]3C[C@H]3c3ccccc3)CC2)cc1,5.38%
16,CN(c1ccccc1CNc1nc(Nc2ccc3c(c2)CC(=O)N3)ncc1C(F)(F)F)S(C)(=O)=O,-5.42%

row,Compound,activity
1,COc1cc2ncnc(Nc3ccc(F)c(Cl)c3)c2cc1NC(=O)/C=C/CN1CCCCC1,-39.3%
2,Cc1cc(O)c(-c2ccc([C@@H](C)CN(C)C)cc2)c2c1[nH]c(=O)c1sccc12,-48.7%
3,COc1cc2nc(N3CCC(N4CCCCC4)CC3)nc(NC3CCCCCC3)c2cc1OC,-35.6%
4,COc1cc2c(NC3CCN(CC4CCCCC4)CC3)nc(N3CCCN(C(C)C)CC3)nc2cc1OCCCN1CCCCC1,-1.55%
5,C=C1C(=O)OC2C1CCC(=C)C1CC(OC(C)=O)C(=C)C12 (configuration not stated),-8.53%
6,CC1(C)CC[C@]2(C(=O)O[C@@H]3O[C@H](CO)[C@@H](O)[C@H](O)[C@H]3O)CC[C@]3(C)C(=CCC4[C@@]5(C)C[C@@H](O)[C@H](O)[C@@](C)(CO)C5CC[C@]43C)C2[C@@H]1O (some centres not stated),-1.38%
7,Oc1ccc(CNc2ccccc2F)c2cccnc12,6.4%
8,C=C(C)C1Cc2cc(C(=O)OC3OC(CO)C(O)C(O)C3O)ccc2O1 (configuration not stated),-3.74%
9,CN(C)C/C=C/C(=O)Nc1cccc(C(=O)Nc2ccc(Nc3nccc(-c4cccnc4)n3)cc2)c1,1.39%
10,CCOC(=O)CCN(C(=O)c1ccc2c(c1)nc(CNc1ccc(C(=N)N)cc1)n2C)c1ccccn1,0.0478%
11,CN(C)C/C=C/C(=O)Nc1cccc(C(=O)Nc2cccc(Nc3ncc(Cl)c(-c4c[nH]c5ccccc45)n3)c2)c1,-9.06%
12,CN1CCN(C(=O)c2ccc3cc(CCNc4ncnc5ccc(C#N)cc45)ccc3c2)CC1,-8.1%
13,CCN1CCN(Cc2ccc(NC(=O)Nc3ccc(Oc4cc(NC)ncn4)cc3)cc2C(F)(F)F)CC1,-2.63%
14,CC/C=C\CCO[C@@H]1O[C@H](CO)[C@@H](O)[C@H](O)[C@H]1O,0.287%
15,CNS(=O)(=O)CC1CCC(N(C)c2ncnc3[nH]ccc23)CC1 (configuration not stated),-84.3%
16,Cc1cc(=O)oc2c(C=O)c(O)ccc12,-37.6%
